Measured values taken from PubChem BioAssay (Tox21).
Inconclusive results are not listed. Active and inactive are the calls of the source. Unless noted, the call rests on the fitted dose curve; in most records, active means well fitted curve in the direction sought with a large enough effect in the repeat runs; inconclusive means weak or mixed curves; inactive means no such curve, though single readings can be large; an effect the other way counts as inactive or inconclusive.

Key:
[1] = qHTS assay to test for compound auto fluorescence at 590 nm (red) in HepG2 cells (AID 720674)
In short: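 We screened compounds on adherent HepG2 cells, incubating them for an hour at 37 C in 5% CO2 before reading emission at 590 nm under 540 nm excitation; values reflect equivalence to Rose Bengal sodium fluorescence.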

[2] = qHTS assay to test for compound auto fluorescence at 535 nm (green) in HepG2 cells (AID 720675)
[3] = qHTS assay to test for compound auto fluorescence at 460 nm (blue) in HEK293 cells (AID 720678)
In short: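 HEK293, 2,000 cells/well, 10% dialyzed FBS; attach 4-5 hr 37C; pin compound or DMSO; o/n 37C/5% CO2; fluorescence 405/460 nm; triamterene-equivalent units.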

[4] = qHTS assay to test for compound auto fluorescence at 590 nm (red) in HEK293 cells (AID 720679)
In short: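 Intensity at 540nm excitation and 590nm emission is reported as Rose Bengal sodium-equivalent autofluorescence. Measurements followed overnight exposure (37C, 5% CO2) of HEK293 cells, 2,000 per well, to 23 nL compound.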

[5] = qHTS assay to test for compound auto fluorescence at 535 nm (green) in HEK293 cells (AID 720680)
[6] = qHTS assay to test for compound auto fluorescence at 460 nm (blue) in HEK293 cell free culture (AID 720681)
In short: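 Blue fluorescence (Ex 405/Em 460 nm, triamterene-equivalent) was read immediately after pin transfer of compound or DMSO into medium (DMEM, 10% FBS) without cells.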

[7] = qHTS assay to test for compound auto fluorescence at 535 nm (green) in HEK293 cell free culture (AID 720682)
In short: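 Each library compound, or DMSO control, is added by pintool to medium alone, comprising DMEM and 10% FBS. Emission at 535 nm following 485 nm excitation is quantified against fluorescein.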

[8] = qHTS assay to test for compound auto fluorescence at 590 nm (red) in HEK293 cell free culture (AID 720683)
In short: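 Red-channel autofluorescence of compounds in culture medium (DMEM, 10% FBS), no cells, measured at 540/590 nm. Rose Bengal sodium is the reference fluorophore for equivalence.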

[9] = qHTS assay to test for compound auto fluorescence at 590 nm (red) in HepG2 cell free culture (AID 720684)
In short: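 No cells present: MEM + 10% FBS only. Compound pinned in, red label read (540/590 nm). Activity = fluorescence equivalent to Rose Bengal sodium.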

[10] = qHTS assay to test for compound auto fluorescence at 460 nm (blue) in HepG2 cell free culture (AID 720685)
In short: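 Cell-free plates of MEM plus 10% FBS received 23 nL compound or DMSO vehicle; blue-channel (405/460 nm) intensity scored against triamterene as reference fluorophore.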

[11] = qHTS assay to test for compound auto fluorescence at 535 nm (green) in HepG2 cell free culture (AID 720686)
[12] = qHTS assay to test for compound auto fluorescence at 460 nm (blue) in HepG2 cells (AID 720687)
In short: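 Blue-channel autofluorescence (Ex/Em 405/460 nm, triamterene-equivalent) was measured after 1 hr compound exposure at 37 C, 5% CO2. Cells were HepG2, plated overnight at 37 C in MEM plus 10% FBS.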

[13] = target: Aromatase (Homo sapiens) (UniProt P11511); experiment: qHTS assay to identify aromatase inhibitors (AID 743083); further: series mostly up to about 70 µM; nearly all actives have a fitted effect of over 55% in size
Chain of Aromatase (Homo sapiens) (P11511 whole entry, looked up): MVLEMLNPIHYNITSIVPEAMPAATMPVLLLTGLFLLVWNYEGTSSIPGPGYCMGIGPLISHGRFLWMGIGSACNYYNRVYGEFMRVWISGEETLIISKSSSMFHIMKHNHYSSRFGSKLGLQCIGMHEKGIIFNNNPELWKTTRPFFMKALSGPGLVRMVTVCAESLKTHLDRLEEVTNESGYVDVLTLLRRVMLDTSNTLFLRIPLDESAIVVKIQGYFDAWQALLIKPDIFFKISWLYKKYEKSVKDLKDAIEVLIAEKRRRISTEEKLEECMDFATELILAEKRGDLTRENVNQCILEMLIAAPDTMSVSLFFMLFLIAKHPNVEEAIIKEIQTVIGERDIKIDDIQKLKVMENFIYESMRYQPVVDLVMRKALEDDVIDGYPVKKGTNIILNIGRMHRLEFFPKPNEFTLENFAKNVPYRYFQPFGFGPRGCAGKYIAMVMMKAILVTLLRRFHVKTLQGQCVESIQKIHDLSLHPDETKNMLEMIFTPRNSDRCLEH

[14] = target: Aryl hydrocarbon receptor (Homo sapiens) (UniProt P35869); experiment: qHTS assay to identify small molecule that activate the aryl hydrocarbon receptor (AhR) signaling pathway (AID 743085);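 further: HG2L7.5c1 human HepG2 liver cells with stably integrated DRE-driven firefly reporter; series mostly up to about 70 µM; nearly all actives have a fitted effect of over 15% in size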
Chain of Aryl hydrocarbon receptor (Homo sapiens) (P35869 whole entry, looked up): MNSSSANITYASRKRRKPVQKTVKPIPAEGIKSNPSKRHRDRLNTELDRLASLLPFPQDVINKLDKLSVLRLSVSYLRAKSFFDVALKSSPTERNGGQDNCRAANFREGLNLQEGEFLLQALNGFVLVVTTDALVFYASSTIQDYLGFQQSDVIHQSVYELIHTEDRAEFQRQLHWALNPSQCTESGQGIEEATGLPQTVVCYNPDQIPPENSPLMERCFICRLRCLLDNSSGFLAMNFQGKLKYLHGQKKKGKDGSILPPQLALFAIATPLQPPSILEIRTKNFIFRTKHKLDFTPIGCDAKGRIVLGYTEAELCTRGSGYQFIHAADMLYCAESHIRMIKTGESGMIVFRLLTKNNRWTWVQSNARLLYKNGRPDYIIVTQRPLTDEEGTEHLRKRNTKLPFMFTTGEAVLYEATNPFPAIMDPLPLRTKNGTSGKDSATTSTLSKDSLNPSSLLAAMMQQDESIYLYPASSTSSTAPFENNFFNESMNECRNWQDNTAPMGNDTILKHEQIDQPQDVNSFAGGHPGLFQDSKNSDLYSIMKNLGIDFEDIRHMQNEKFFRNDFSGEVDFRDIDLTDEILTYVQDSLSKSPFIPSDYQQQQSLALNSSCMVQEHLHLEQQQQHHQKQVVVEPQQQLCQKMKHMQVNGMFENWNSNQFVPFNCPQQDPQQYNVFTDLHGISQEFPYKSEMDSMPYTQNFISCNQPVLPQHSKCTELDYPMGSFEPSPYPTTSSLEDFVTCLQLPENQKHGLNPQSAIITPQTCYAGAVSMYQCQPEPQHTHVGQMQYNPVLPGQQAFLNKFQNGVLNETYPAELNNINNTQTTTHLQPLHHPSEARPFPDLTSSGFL
In short: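 Stably transfected human liver carcinoma cells (HG2L7.5c1; 20 DRE-firefly luciferase) were incubated 5 h, dosed, and kept 24 h at 37C. Agonism was scored from increased luciferase luminescence.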

[15] = target: Luciferin 4-monooxygenase (Photinus pyralis) (UniProt P08659); experiment: qHTS assay to identify small molecule inhibitors of firefly luciferase (AID 1224835); further: series mostly up to about 120 µM; nearly all actives have a fitted effect of over 25% in size
Chain of Luciferin 4-monooxygenase (Photinus pyralis) (P08659 whole entry, looked up): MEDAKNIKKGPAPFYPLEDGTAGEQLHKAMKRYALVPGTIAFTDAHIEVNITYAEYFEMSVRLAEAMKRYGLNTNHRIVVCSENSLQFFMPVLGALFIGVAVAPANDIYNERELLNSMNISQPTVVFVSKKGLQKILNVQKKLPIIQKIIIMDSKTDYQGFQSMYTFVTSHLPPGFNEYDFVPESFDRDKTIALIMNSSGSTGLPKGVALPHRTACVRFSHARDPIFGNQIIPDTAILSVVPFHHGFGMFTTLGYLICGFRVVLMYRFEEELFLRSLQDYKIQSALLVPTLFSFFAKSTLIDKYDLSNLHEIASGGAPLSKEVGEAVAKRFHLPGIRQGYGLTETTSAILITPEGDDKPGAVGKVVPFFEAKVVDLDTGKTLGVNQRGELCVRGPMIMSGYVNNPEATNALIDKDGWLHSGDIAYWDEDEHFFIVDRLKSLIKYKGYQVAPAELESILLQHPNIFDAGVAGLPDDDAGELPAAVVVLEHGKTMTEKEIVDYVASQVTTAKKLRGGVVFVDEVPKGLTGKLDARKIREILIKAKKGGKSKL
In short: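 Inhibition of purified Photinus luciferase is measured by luminescence. Substrate levels (D-luciferin, ATP) sit at their KM values. Each compound is tested in a concentration series.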

[16] = qHTS RealTime-Glo MT Cell Viability Assay in HEK293 cells - 0 hour (AID 1224880); further: top concentration of the series differs between compounds; nearly all actives have a fitted effect of over 45% in size
In short: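 HEK293 + NanoLuc + prosubstrate, 600 cells/well; 5 h, 37 C/5% CO2; compound 23 nL in DMSO by pintool; 37 C; luminescence read at 0, 8, 16, 24, 32 and 40 h time points.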

[17] = qHTS assay to identify small molecule agonists of the sonic hedgehog signaling (Shh) pathway (AID 1259368; calls by dose curve;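 further: NIH/3T3-derived 3T3Gli1-Luc cells carrying a stable Gli1-driven firefly luciferase reporter; series mostly up to about 92 µM; nearly all actives have a fitted effect of over 15% in size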)
In short: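 Hedgehog pathway agonism scored by increased firefly luciferase luminescence in 3T3Gli1-Luc cells treated 24 hr at 37 C; detection used a 30 min room-temperature reagent incubation.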

[18] = qHTS assay to identify small molecule antagonists of the progesterone receptor (PR) signaling pathway - cell viability counter screen (AID 1346798); further: series mostly up to about 92 µM; nearly all actives have a fitted effect of over 50% in size
In short: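 In the same plates used for the beta-lactamase readout, cell viability of compound- and R5020-treated PR-UAS-bla HEK293T cells (16 hr, 37C) was assessed by CellTiter-Glo luminescence.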

[19] = target: Thyrotropin-releasing hormone receptor (Homo sapiens) (UniProt P34981); experiment: qHTS assay to identify small molecule antagonists of the thyrotropin-releasing hormone receptor (TRHR) signaling pathway (AID 1346877; active means well fitted inhibition curve with a large enough effect in the repeat runs, not every such curve was filed as active; further: series mostly up to about 51 µM)
Chain of Thyrotropin-releasing hormone receptor (Homo sapiens) (P34981 whole entry, looked up): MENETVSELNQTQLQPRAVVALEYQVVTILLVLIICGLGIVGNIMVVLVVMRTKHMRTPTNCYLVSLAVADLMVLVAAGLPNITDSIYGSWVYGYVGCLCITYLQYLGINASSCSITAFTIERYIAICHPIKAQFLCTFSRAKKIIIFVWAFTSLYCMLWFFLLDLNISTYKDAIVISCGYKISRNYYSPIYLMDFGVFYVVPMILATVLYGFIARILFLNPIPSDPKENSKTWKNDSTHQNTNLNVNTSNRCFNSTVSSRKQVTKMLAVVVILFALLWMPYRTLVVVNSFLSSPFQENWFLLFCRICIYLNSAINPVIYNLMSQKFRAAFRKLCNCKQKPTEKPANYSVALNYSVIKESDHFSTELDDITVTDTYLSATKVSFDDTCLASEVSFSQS
In short: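 Overnight-plated (18 h, 37 °C) HEK293 cells expressing TRHR were dye-loaded 2 h, treated with compound, then stimulated with TRH at 1 nM final. Fluorescence intensity was captured every second for 3 min.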

[20] = target: Thyrotropin-releasing hormone receptor (Homo sapiens) (UniProt P34981); experiment: qHTS assay to identify small molecule agonists of the thyrotropin-releasing hormone receptor (TRHR) signaling pathway (AID 1346891; calls by dose curve; further: series mostly up to about 58 µM)
In short: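 Readout was intracellular calcium fluorescence in TRHR-Hek293 cells. Cells were incubated 18 h, dye-loaded 2 h at 37 °C, and treated with compound in agonist mode.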

[21] = Caspase-3/7 induction in HepG2 cells by small molecules, qHTS assay (AID 1346978); further: nearly all actives have a fitted effect of over 15% in size
In short: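 Caspase-3/7 induction was measured by Caspase-Glo 3/7 luminescence (30 min, room temperature) after a 17 hr compound exposure of wild-type HepG2 cells seeded at 2,000 per well and pre-incubated 5 hr.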

[22] = Caspase-3/7 induction in CHO-K1 cells by small molecules, qHTS assay (AID 1346980); further: nearly all actives have a fitted effect of over 15% in size
In short: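 Luminescent Caspase-Glo 3/7 read (30min, room temperature) quantified apoptosis induction. Cells were wild-type CHO-K1, treated with compound for 17hr at 37 C and 5% CO2.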

Measured: Potency

O=[N+]([O-])c1ccccc1Cl
inactive: all assays above
